# Source: PubChem BioAssay
# Sampled rows, rich in hits. Any-hit rate of the full collection: about 10%.
# G9a inh: G9a (human) methyltransferase inhibition; G9a H3K9 monomethylation, AlphaScreen, 2 h; Potency, µM (top dose mostly 102 µM), without a hit: at the top dose activity, negative = inhibition, most hits filed as inhibitors; hit rate 8.8% among 350,000; AID 504332; further: potency means the concentration at half of the fitted maximal effect; on the % scale 0 is the no-effect control and ±100 the full control effect; nearly all actives have a fitted effect of over 75% in size
#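 G9a (20 nM) was preincubated 15 min with compound, then reacted 2 h at room temperature with 500 nM biotin-H3K9 peptide and 20 µM SAM. Monomethyl-H3K9 detected by AlphaScreen using anti-H3K9me1 antibody.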
# JMJD2A Tudor inh: blocks the human JMJD2A Tudor domain. O75164. AlphaScreen JMJD2A-Tudor / H3K4me3 peptide binding. hit rate 4.4% among 390,000. AID 504339. Potency, µM (doses to about 114 µM), for inactives: top-dose activity change, negative = inhibition, most hits filed as inhibitors; further: potency means the concentration at half of the fitted maximal effect; on the % scale 0 is the no-effect control and ±100 the full control effect; nearly all actives have a fitted effect of over 50% in size
# CtBP-E1A inh: blocks the CtBP interaction with E1A | AlphaScreen GST-E1A/His-CtBP binding, 1536-well; active compounds read low | activity change, % (no concentration beside the values) | hit rate 0.49% among 340,000 | AID 651724; in the data active means activity change below about -65%; inconclusive means mostly about -30% to -63%; further: on the % scale 0 is the no-effect control and ±100 the full control effect
#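 Protein mix (5X: 125 nM each GST-E1A, His-CtBP) was incubated with pinned compound 2 h at 37 deg C in dark, in 50 mM Tris pH 8.0 buffer with 300 mM NaCl. Glutathione donor and nickel acceptor beads followed; AlphaScreen signal read after 1 h.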
# BAZ2B block: BAZ2B (human) inhibition; Potency, µM (top dose mostly 114 µM), for the others: at the top dose activity change, negative = inhibition, actives largely listed as inhibitors; hit rate 4.4% among 360,000; Q9UIF8; AlphaScreen BAZ2B-H3K14Ac peptide displacement; further: potency means the concentration at half of the fitted maximal effect; on the % scale 0 is the no-effect control and ±100 the full control effect; nearly all actives have a fitted effect of over 60% in size
# Target sequence (Q9UIF8 whole entry, looked up): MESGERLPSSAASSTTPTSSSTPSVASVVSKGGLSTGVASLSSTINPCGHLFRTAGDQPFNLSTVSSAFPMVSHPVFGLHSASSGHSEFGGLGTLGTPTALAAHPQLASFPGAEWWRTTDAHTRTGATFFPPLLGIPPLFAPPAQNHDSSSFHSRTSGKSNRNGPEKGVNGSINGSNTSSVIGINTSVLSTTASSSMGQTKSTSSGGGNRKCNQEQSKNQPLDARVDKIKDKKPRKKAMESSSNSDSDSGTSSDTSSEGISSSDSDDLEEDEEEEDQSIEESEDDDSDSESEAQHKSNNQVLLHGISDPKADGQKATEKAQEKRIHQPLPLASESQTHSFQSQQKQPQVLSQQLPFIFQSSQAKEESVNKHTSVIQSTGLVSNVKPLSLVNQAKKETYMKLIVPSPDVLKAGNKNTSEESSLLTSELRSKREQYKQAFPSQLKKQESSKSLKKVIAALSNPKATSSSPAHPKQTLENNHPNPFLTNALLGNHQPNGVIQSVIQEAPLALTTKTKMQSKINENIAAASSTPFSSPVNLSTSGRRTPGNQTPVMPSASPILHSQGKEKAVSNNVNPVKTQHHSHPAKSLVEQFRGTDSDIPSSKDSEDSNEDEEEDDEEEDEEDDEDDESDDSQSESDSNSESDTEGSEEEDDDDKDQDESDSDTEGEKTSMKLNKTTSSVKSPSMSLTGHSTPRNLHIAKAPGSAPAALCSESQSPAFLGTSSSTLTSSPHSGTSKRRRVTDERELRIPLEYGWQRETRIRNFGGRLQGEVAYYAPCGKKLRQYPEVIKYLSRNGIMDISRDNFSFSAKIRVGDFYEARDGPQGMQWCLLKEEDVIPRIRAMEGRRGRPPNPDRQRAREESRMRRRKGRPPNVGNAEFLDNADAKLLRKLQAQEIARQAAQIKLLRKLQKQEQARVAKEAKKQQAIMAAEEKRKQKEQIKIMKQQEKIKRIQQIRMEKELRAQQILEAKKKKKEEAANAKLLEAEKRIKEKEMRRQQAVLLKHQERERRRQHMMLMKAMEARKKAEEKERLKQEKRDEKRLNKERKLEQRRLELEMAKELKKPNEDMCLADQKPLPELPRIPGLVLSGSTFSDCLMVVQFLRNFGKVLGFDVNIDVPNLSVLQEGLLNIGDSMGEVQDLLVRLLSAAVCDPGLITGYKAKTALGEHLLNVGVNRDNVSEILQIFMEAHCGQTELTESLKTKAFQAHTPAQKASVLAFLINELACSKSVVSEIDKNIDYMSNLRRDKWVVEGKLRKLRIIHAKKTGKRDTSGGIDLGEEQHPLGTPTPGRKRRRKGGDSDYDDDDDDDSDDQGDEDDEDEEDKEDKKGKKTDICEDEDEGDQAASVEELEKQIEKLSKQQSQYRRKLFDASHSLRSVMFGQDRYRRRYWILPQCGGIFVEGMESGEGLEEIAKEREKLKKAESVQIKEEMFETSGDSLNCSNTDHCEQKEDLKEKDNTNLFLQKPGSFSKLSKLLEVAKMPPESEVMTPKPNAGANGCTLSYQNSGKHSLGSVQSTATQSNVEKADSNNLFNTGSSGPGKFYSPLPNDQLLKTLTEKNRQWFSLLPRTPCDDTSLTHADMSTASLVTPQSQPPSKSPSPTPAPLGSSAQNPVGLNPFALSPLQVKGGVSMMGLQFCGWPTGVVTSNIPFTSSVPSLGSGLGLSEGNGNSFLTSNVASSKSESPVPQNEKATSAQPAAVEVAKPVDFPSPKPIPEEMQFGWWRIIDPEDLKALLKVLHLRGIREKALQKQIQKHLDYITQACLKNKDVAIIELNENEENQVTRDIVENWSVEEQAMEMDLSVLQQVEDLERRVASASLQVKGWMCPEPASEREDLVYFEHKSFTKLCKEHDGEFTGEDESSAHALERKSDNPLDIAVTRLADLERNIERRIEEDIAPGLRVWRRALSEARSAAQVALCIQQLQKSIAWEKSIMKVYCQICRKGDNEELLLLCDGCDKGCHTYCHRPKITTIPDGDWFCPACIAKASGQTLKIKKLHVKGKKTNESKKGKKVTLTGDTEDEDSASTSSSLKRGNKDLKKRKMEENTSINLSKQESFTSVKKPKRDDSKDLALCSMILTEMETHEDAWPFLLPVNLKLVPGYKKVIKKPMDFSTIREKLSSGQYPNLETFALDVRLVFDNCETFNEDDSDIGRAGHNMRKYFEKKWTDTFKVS
#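 BAZ2B 50 nM plus b-H3(5-23)K14Ac 50 nM, PBS pH 7.4/0.01% Tween-20, 30 min RT; compound added (max 110 uM), 30 min RT; streptavidin donor/Ni-chelate acceptor beads 10 ug/mL final, 20 min dark; AlphaScreen read.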
# HP1b chromo inh: inhibitors of HP1-beta chromodomain binding to methylated histone tails | hit rate 0.56% among 390,000 | AlphaScreen HP1-beta / biotin-H3K9me3 peptide binding | AID 540317 | Potency, µM (titrated, usually from 114 µM), inactives show top-dose activity change, negative = inhibition, actives largely listed as inhibitors; further: potency means the concentration at half of the fitted maximal effect; nearly all actives have a fitted effect of over 70% in size
#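 Compound inhibition of the preformed complex between 50 nM HP1-beta and 50 nM biotinylated H3K9me3 peptide was read by AlphaScreen. Buffer was PBS pH 7.4 with 0.01% Tween-20. Incubations ran 30 min at room temperature, with 10 ug/mL donor/acceptor beads.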
# Six1-Eya2 inh: inhibitors of human Six1/Eya2 interaction. AlphaScreen GST-Six1/His-Eya2 binding, biochemical; active compounds read low. hit rate 0.56% among 360,000. Q15475+O00167. activity change, % (concentration not given with the values); in the data active means activity change below about -65%; inconclusive means mostly about -30% to -63%; further: on the % scale 0 is the no-effect control and ±100 the full control effect
#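 Compounds are tested against tagged Six1 and Eya2 proteins bridged by glutathione donor and nickel acceptor beads; after a one-hour incubation at 37 °C without light, AlphaScreen emission is recorded.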
# An asterisk follows results filed as active; ? = inconclusive; nt = no result shown; [ ] = another dose, or the depositor's remark. Unless noted, the call rests on the fitted dose curve; in most records, active means well fitted inhibition curve with a large enough effect; inconclusive means small, poorly fitted or top-dose-only effect; inactive means no such curve, though single readings can be large or run the other way.
SMILES,G9a inh,JMJD2A Tudor inh,CtBP-E1A inh,BAZ2B block,HP1b chromo inh,Six1-Eya2 inh
COc1cccc(N2CC(NC(=O)C3CCCCC3)CC2=O)c1 (stereo not given),-14%[59 µM],-9%,nt,-14%,44%,nt
COc1cccc(CN2CCN(Cc3cc(OC)c(OC)cc3[N+](=O)[O-])CC2)c1,7.9µM*,0.79µM*,-18,?,-52%,-12
CCn1c2ccccc2c2nc3cc(S(=O)(=O)N4CCOCC4)ccc3nc21,2.2µM*,-9%[57.1 µM],?,1%,?,?
CCOc1ccc(N2CC(O)Cn3c2nc2c3c(=O)n(CCCc3ccccc3)c(=O)n2C)cc1 (stereo not given),2.5µM*,-22%,-9,-6%,13%,-1
CCC(=O)Nc1ccc(S(=O)(=O)NCc2ccco2)cc1,45µM*,-12%,0,-22%,20%,2
COC(=O)c1cc(NC2c3ncccc3C(=O)N2Cc2ccccc2)cc(C(=O)OC)c1 (stereo not given),12%[2.33 µM],-15%,1,-18%,19%,-2
Cc1csc(NC(=O)c2cnccn2)n1,3.5µM*,7.9µM*,-28,?,-2%,-15
CCOc1ccc(-n2cc(-c3ccccc3)c3c(N4CCN(c5ccccc5OC)CC4)ncnc32)cc1,-9%[59 µM],?,nt,?,-29%,nt
CN(C)c1ccc(/C=C(/C(=O)c2ccc(Cl)cc2Cl)n2cncn2)cc1,-8%[59 µM],?,2,50µM*,-11%,-3
CC(C)C(=O)Nc1cccc(-c2cnc3ccccc3n2)c1,1%,-11%,-6,-3%,13%,-4
Cc1ccc(/C=C2\SC(=S)N(CCCC(=O)N3CCOCC3)C2=O)cc1,nt,20µM*,0,11µM*,?,-6
Cc1ccc([N+](=O)[O-])c(OCCN2CCC(Cc3ccccc3)CC2)c1,?,3.2µM*,-1,22µM*,?,-21
Cc1ccc(NS(=O)(=O)c2ccc3[nH]c4c(c3c2)CCCCCC4)cc1Cl,-33%[59 µM],?,nt,-24%,22%,nt
CCN1C(=O)/C(=C\c2nc3ccccc3c(=O)n2-c2ccccc2)c2ccccc21,?,45µM*,-7,50µM*,-16%,0
COc1ccc(CNC(=O)c2sc(=S)n(-c3ccccc3)c2N)cc1,nt,-22%,-20,-11%,?,-9
O=C(NCc1ccco1)c1cc(-c2cccs2)nc2ccccc12,9%[59 µM],-30%,-3,-7%,39%,-3
CCOc1ccc(-c2cccc(NS(=O)(=O)c3cc([N+](=O)[O-])ccc3Cl)c2)nn1,50µM*,-36%,-16,?,-12%,-10
O=C(c1ccccc1)N1CCN(C2CCCCC2)CC1,7.9µM*,7.1µM*,3,?,?,-3
O=C1C(Cl)=C(NCCc2ccccc2)C(=O)c2ccccc21,nt,0.79µM*,-79*,nt,?,-76*
COc1ccc(Nc2cc(C(=O)NCc3ccco3)c3ccccc3n2)cc1,-1%,nt,nt,-25%,nt,nt
O=c1c(C(c2ccccc2)c2c(O)nc3n(c2=O)CCS3)c(O)nc2n1CCS2,40µM*,5%,7,-5%,28%,2
COc1cc(C(=O)O)nc(OC)n1,?,2.8µM*,0,71µM*,-6%,6
Cc1ccc(N2CC(C(=O)Nc3nnc(SCC(=O)NCC4CCCO4)s3)CC2=O)cc1 (stereo not given),?,-19%,3,-11%,43%,0
S=c1[nH]nc(-c2ccc(Br)cc2)n1Cc1ccccc1,10µM*,?,-6,?,-21%[57 µM],-12
COc1cccc(N2CCN(C(=O)c3ccccc3SCC(=O)NCc3ccco3)CC2)c1,-2%[12.7 µM],-36%,nt,-38%,40%,3
CCN1CCCC1=O,19%[59 µM],nt,nt,nt,nt,nt
